Where “and” joins values, the source holds several entries; their conditions need not be identical. Identical values can stand only once. Hit rate of the full screen: of about 73,000 compounds, about 2,500 (3.4%) were called active. Entries that show only a call come without a potency. About 7% were inconclusive and are not listed. Calls come from the whole dose curve; as a rule, active = well fitted inhibition curve with a large enough effect; inconclusive = small, poorly fitted or top-dose-only effect; inactive = no such curve, though single readings can be large or run the other way. Many of the other results were omitted from the sample, so actives are more common in it than they were.
Potency is the fitted concentration of half-maximal effect.

3-hydroxyacyl-CoA dehydrogenase type-2 (Homo sapiens), sequence (Q99714 whole entry, looked up): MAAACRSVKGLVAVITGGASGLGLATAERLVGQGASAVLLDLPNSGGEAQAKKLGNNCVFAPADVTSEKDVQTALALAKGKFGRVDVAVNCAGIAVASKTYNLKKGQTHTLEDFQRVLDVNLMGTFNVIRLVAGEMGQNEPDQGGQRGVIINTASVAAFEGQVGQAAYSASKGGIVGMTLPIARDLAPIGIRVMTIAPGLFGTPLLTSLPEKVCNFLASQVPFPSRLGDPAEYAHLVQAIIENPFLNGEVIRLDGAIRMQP
3-hydroxyacyl-CoA dehydrogenase type-2 (Homo sapiens), sequence (Q99714 whole entry, looked up): as above

In this test the target is 3-hydroxyacyl-CoA dehydrogenase type-2 (Homo sapiens) (UniProt Q99714). Description: qHTS Assay for Inhibitors of HADH2 (Hydroxyacyl-Coenzyme A Dehydrogenase, Type II). Note: nearly all actives have a fitted effect of over 60% in size. The following applies: recombinant HADH2, NADH fluorescence, beta-hydroxybutyryl-CoA; series mostly up to 57.1 µM. The source says:
Assay Overview: NIH Molecular Libraries Screening Centers Network [MLSCN] NIH Chemical Genomics Center [NCGC] Structural Genomics Consortium [SGC] Grant Number: None HADH2: Hydroxyacyl-Coenzyme A dehydrogenase, type II, was supplied by researchers at the Structural Genomics Consortium, Oxford University lab (PI Udo Oppermann). The mitochondrial enzyme 17-hydroxysteroid dehydrogenase type 10 (HSD17-10) previously classified as type II hydroxyacyl-CoA dehydrogenase (HADH2) catalyzes the NAD+ dependent oxidation of a variety of substrates including acyl-CoAs, androgens and neurosteroids as well as bile acids(Shafqat N, Marschall HU, Filling C, et al. Biochemical Journal. 2003;376(Pt 1):49-60). The role in neurodegeneration by binding to amyloid-peptide led to its identification (Oppermann UC, et al FEBS Letters. 1999;451(3):238-242 and Yan SD, et al. Nature. 1997;389(6652):689-695), and mutations in its gene appear to be causative for 2-methyl-3-hydroxybutyryl-CoA dehydrogenase deficiency (Ofman R, et al. American Journal of Human Genetics. 2003;72(5):1300-1307). The enzyme was produced by E.coli fermentation as His-tagged recombinant for the purpose of X-ray structure determination, and had been mass-spectrometry characterized. Inhibition of HADH2 activity was screened by utilizing beta-hydroxybutyryl coenzyme A as an electron donor and NAD+ as an electron acceptor/cofactor. An increase in the fluorescence intensity due to conversion of NAD+ to NADH was used to measure the enzyme activity.
Assay Protocol: Buffer: 100 mM Tris-HCl pH 9.0, containing 0.01 % Tween-20. Reagents/Controls: Buffer in columns 3 and 4 as negative control (no enzyme). Substrate/cofactor solution: 1 mM NAD+ and 90 uM beta-hydroxybutyryl coenzyme A (Sigma-Aldrich, St. Louis, MO) final concentrations dispensed throughout the plate. Enzyme: 20 nM HADH2 final concentration in columns 1, 2, 5-48. Column 1 is neutral (100% activity). Column 2 contained titration of apomorphine (Sigma-Aldrich, A 4393, PubChem CID 2215, top concentration 500 uM, then 1:2 dilution in duplicate) Assay Steps: Three uL of enzyme were dispensed to 1536-well Greiner black solid bottom plates. Compounds and controls (23 nL) were transferred via Kalypsys PinTool. The plates were incubated for 15 min at room temperature, and then 1 uL of substrate/cofactor solution was added to start the reaction. The plates were immediately transferred to and read every 30 seconds for 4 min on ViewLux High-throughput CCD imager (Perkin-Elmer) using 360 nm excitation and 450 nm emission fluorescence protocol. The fluorescence intensity difference between the last and the first time points was used to compute reaction progress.
In general terms: In qHTS, concentration-response curves come from the screen itself.
Consider `O=[N+]([O-])c1ccc(Cl)c(Cl)c1`, for which the Potency was 31.6 µM (active).

Take `c1ccc(CN2CC[C@@]3(CCCNC3)C2)cc1`: the Potency result is “inactive”.

For the compound `CC(C)(c1ccccc1)c1ccc(O)cc1`, the Potency result was “inactive”.

`Cc1cc(-c2ccc(N)c(C)c2)ccc1N`: the Potency result was “inactive”.

For the compound `Clc1ccccc1`, the Potency entry was “inactive”.

For `CC(Cl)Cl`, the Potency result was “inactive”.

Take `ClC(Cl)(Cl)c1ccccc1`: the Potency result is “inactive”.

As to `O=C1C2(Cl)C3(Cl)C4(Cl)C(Cl)(Cl)C5(Cl)C3(Cl)C1(Cl)C5(Cl)C24Cl` (stereo not given), the Potency result is “inactive”.

Turning to `O=C(O)C(=O)Cc1ccc2c(c1)OCO2`, the activity change, negative = inhibition is -12.9% [at 11.4 µM] (inactive).

`CC(=O)O[C@H]1CC[C@@]2(C)[C@@H](CC[C@H]3[C@H]2CC(=O)[C@]2(C)[C@@H]3C[C@@H](N3CC3)[C@H]2C(C)=O)C1`: the activity change, negative = inhibition was 16.9% [at 11.4 µM] (inactive).

As to `ClCCBr`, the Potency result was “inactive”.

As to `CC(=O)c1c(O)c(C)c(O)c(Cc2c(O)c3c(c(C(=O)/C=C\c4ccccc4)c2O)OC(C)(C)C=C3)c1O`, the Potency was 12.6 µM (active) and 1 µM (active).

In the case of `COc1ccc(CN2CCN(c3ccccc3F)CC2)c(OC)c1`, the activity change, negative = inhibition is -2.55% [at 11.4 µM] (inactive).

As for `NCC[Se][Se]CCN`, the activity change, negative = inhibition was 1.13% [at 11.4 µM] (inactive).

Regarding `CCCCN1C2CCC1CC(OC(c1ccc(F)cc1)c1ccc(F)cc1)C2` (stereo not given), the Potency entry was “inactive”.

`CC[C@]1(O)C(=O)OCc2c1cc1n(c2=O)Cc2cc3ccccc3nc2-1`: the Potency entry is “inactive”.

As to `Cc1cccc([C@H](C)c2cnc[nH]2)c1C`, the Potency result was “inactive”.

In the case of `Nc1ccc([N+](=O)[O-])cc1`, the Potency entry is “inactive”.

Turning to `COC(=O)N(c1ccc(OC)cc1)P1(=S)OCCC(C)O1` (stereo not given), the Potency is 1 µM (active).

Consider `C[C@H](Br)C(=O)N[C@H](CO)C(=O)O`, for which the activity change, negative = inhibition was -0.293% [at 11.4 µM] (inactive).

Regarding `C[C@@]12CC[C@H]3[C@@H](CC[C@]4(O)C[C@H](O)CC[C@@]34C=O)[C@]1(O)CC[C@@H]2C1=CC(=O)OC1`, the Potency entry was “inactive”.

`C/C(=C\C=C/[C@@H](C)C(=O)O)[C@H]1CN[C@H](C(=O)O)[C@@H]1CC(=O)O`: the Potency entry was “inactive”.

Take `CC(C)(O/N=C(\C(=O)N[C@@H]1C(=O)N2C(C(=O)[O-])=C(C[n+]3ccccc3)CS[C@@H]12)c1csc(N)n1)C(=O)O`: the Potency is 7.94 µM (active).

For the compound `Fc1ccc(C(OCCN2CCN(C/C=C\c3ccccc3)CC2)c2ccc(F)cc2)cc1`, the Potency result is “inactive”.

For the compound `BrC1C(Br)C(Br)C(Br)C(Br)C1Br` (stereo not given), the Potency was 25.1 µM (active).

For the compound `Clc1ccc([C@@H]2C[C@H]3CC[C@@H]2N3)cn1`, the Potency result is “inactive”.

Take `NC[C@H](O)c1ccc(O)cc1`: the Potency result was “inactive”.

With `N[C@H](Cc1o[nH]c(=O)c1Cl)C(=O)O`, the Potency result was “inactive”.

Take `CCOC(=O)c1c(-c2ccccc2)oc2ccc(OC(=O)N(C)C)cc12`: the Potency is 7.94 µM (active).

In the case of `Nc1ccc(Cc2ccc(N)c(Cl)c2)cc1Cl`, the Potency result is “inactive”.

Values taken from PubChem BioAssay AID886 (National Center for Advancing Translational Sciences (NCATS), 2007).
